This is an account of results in PubChem BioAssay (NCATS).

Experiment [1] is described as follows: qHTS assay for measurement of the activity of small molecule inhibitors on Zika virus induced Caspase-3 activity in human iPSC derived neural progenitor cells (hNPCs) (AID 1224857). Also: nearly all actives have a fitted effect of over 65% in size. Also: potency is read from the fitted curve at half-maximal effect. In short, it runs like this: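 In medium with heparin 2 ug/ml and cyclopamine 2 uM, hNPCs (350 cells/well) received compound for one hour and then Zika virus at 2 FFU/cell; caspase activity was measured by Caspase-Glo 3/7 luminescence 6 h post-infection.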

Experiment [2] in a line: NS1 protein of Zika virus - qHTS assay to identify small molecule inhibitors in human HEK 293 cells (AID 1347053). Also: nearly all actives have a fitted effect of over 55% in size. Also: potency is read from the fitted curve at half-maximal effect. The gist of the method:
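Read-out is a two-antibody TR-FRET for ZIKV NS1, normalized between uninfected cells and infected cells. Compound added 1 h before MR766 infection at MOI 0.5; human HEK 293 cells incubated 24 h, 37 C.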

Experiment [3] is described as follows: qHTS of pediatric cancer cell lines to identify multiple opportunities for drug repurposing: Primary screen for DAOY cells (AID 1347090). Also: nearly all actives have a fitted effect of over 55% in size. Also: potency is read from the fitted curve at half-maximal effect. In short, it runs like this:
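Eight- or eleven-point concentration series, 48 h treatment at 37 degrees C in growth media; readout CellTiter-Glo luminescence. Potency and efficacy were taken from the concentration-response curves.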
A general note: In qHTS, concentration-response curves come from the screen itself.

Experiment [4] deals with T1, Tyrosine-protein phosphatase non-receptor type substrate 1 (Homo sapiens) + Leukocyte surface antigen CD47 (Homo sapiens) (UniProt P78324+Q08722). Nature of the experiment: CD47-SIRPalpha protein protein interaction - LANCE assay qHTS validation (AID 1347057; active = well fitted curve in the direction sought with a large enough effect in the signal ratio, with a control signal flat, not every such curve was filed as active; the % refers to the signal ratio; also: series mostly up to about 38 µM). The gist of the method: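 Inhibition of soluble CD47/SIRPalpha ectodomain association by titrated compounds, measured as 665/615 nm time-resolved FRET ratio after sequential 30 min room-temperature incubations.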
T1 sequence (P78324 whole entry, looked up, the tested form may be a part): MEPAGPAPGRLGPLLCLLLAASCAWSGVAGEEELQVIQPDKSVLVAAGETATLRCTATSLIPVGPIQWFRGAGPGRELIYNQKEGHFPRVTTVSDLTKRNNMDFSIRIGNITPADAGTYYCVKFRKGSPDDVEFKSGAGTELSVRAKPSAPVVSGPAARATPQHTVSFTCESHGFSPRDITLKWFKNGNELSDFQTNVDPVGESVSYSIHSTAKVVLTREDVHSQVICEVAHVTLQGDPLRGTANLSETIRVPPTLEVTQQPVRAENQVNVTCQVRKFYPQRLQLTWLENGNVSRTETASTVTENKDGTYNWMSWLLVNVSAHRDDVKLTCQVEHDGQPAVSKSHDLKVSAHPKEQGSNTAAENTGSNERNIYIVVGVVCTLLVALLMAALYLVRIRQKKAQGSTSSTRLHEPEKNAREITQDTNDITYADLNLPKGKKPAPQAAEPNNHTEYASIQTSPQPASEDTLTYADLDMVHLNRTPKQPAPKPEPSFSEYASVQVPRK
T1 sequence (Q08722 whole entry, looked up, the tested form may be a part): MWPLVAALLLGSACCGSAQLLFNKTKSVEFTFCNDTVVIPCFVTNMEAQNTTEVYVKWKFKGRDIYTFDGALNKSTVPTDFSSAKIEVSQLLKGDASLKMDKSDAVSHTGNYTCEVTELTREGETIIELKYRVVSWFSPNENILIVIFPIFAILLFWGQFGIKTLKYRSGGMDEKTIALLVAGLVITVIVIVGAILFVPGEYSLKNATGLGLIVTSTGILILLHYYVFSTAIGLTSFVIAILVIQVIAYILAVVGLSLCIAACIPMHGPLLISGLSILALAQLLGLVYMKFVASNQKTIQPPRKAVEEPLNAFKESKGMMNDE
For orientation: TR-FRET usually uses a lanthanide donor and a delayed reading to cut background.

Experiment [5] deals with T1, Tyrosine-protein phosphatase non-receptor type substrate 1 (Homo sapiens) + Leukocyte surface antigen CD47 (Homo sapiens). Nature of the experiment: CD47-SIRPalpha protein protein interaction - Alpha assay qHTS validation (AID 1347059).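 Also: bead proximity luminescence from CD47 binding SIRPalpha after compound preincubation with SIRPalpha.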 In short, it runs like this: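 In PBS (pH 7.4) with 0.05% IGEPAL CA-630, compound is preincubated with biotin-Avi-SIRPalpha ectodomain before His-CD47 ectodomain and affinity beads are added. Light-protected room-temperature incubations; AlphaScreen readout.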

Experiment [6] in a line: qHTS assay for measurement of the activity of small molecule inhibitors on Zika virus induced Caspase-3 activity in human astrocytoma cells (AID 1224859). Also: potency is read from the fitted curve at half-maximal effect. The gist of the method:
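A cell-based luminescent caspase-3/7 assay used SNB-19 cells infected with ZIKV (2 FFU/cell) for 6 h following 1 h compound pretreatment.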

Experiment [7] can be described thus: qHTS assay to identify small molecule inhibitors of chordoma cells - UCH-1 (AID 1259355). Also: nearly all actives have a fitted effect of over 55% in size. In short, it runs like this:
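A 48hr growth-inhibition format: each drug tested at 15 concentrations together with added auranofin, camptothecin, doxorubicin, rubitecan and topotecan, with cell viability quantified as CellTiter-Glo luminescence.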

A short description of experiment [8]: qHTS assay to identify small molecule inhibitors of chordoma cells - UCH-2 (AID 1259356). Also: series mostly up to about 46 µM.
A short description of experiment [9]: qHTS of pediatric cancer cell lines to identify multiple opportunities for drug repurposing: Primary screen for TC32 cells (AID 1347089). Also: nearly all actives have a fitted effect of over 60% in size. Also: potency is read from the fitted curve at half-maximal effect. The gist of the method: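 TC32 cells, 500-1,000/well in growth medium, compound-treated 48 h at 37 °C; viability from CellTiter-Glo luminescence. Primary screen: MIPE 11-point (0.78 nM–46 µM final), NPC 8-point (0.59 nM–46 µM final); confirmatory at 11-point dilutions.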

A short description of experiment [10]: P-glycoprotein substrates identified in KB-8-5-11 adenocarcinoma cell line, qHTS therapeutic library screen (AID 1346987). Also: nearly all actives have a fitted effect of over 65% in size. Also: potency is read from the fitted curve at half-maximal effect. In short, it runs like this: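 In this qHTS, P-gp-rich KB-8-5-11 cells received library compounds across a concentration range. Viability was quantified by luminescence after 72 h at 37 degree C.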
Experiment [11] in a line: Natriuretic polypeptide receptor (hNpr1) antagonism - Pilot counterscreen GloSensor control cell line (AID 1347045; calls by dose curve; also: series mostly up to about 38 µM). In short, it runs like this:
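HEK293 cGMP-sensor cells; 2% GloSensor reagent 2 h RT; LOPAC compounds in 1:5 titrations 30-50 min; 50 uM SNP 20 min; luminescence pre-read and post-read.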
Background: The purpose of a counterscreen is to sort out artefacts and off-target activity.

In experiment [12] the target is Atrial natriuretic peptide receptor 1 (Homo sapiens) (UniProt P16066). The experiment in a line: Natriuretic polypeptide receptor (hNpr1) antagonism - Pilot screen (AID 1347049; calls by dose curve;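 also: HEK293 cells with hNpr1 and GloSensor cGMP luciferase stimulated by 0.1 nM hNppA; agonist-evoked cGMP luminescence read 20 min after hNppA addition; series mostly up to about 58 µM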). The gist of the method:
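Cells expressing receptor plus cGMP biosensor are seeded and incubated overnight at 37C, then loaded with GloSensor reagent (2% final) at room temperature for 2 h. Library compounds go on for 30 min. A pre-read precedes agonist (hNppA, 0.1 nM final) and a 20-min readout.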

The target of experiment [13] is Atrial natriuretic peptide receptor 2 (Homo sapiens) (UniProt P20594). The experiment in a line: Natriuretic polypeptide receptor (hNpr2) antagonism - Pilot subtype selectivity assay (AID 1347050; calls by dose curve). The gist of the method:
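Read-out: GloSensor luminescence (CCD imager), baseline vs post-stimulation. HEK293 cells expressing hNpr2; compounds pre-incubated 30-50 min at ambient temperature; hNppC 1 nM final, 20 min.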

In experiment [14] the target is Parathyroid hormone/parathyroid hormone-related peptide receptor (Homo sapiens) (UniProt Q03431). The experiment in a line: qHTS for PTHR1 Agonists: Optimization Screen against the NCGC LOPAC library (AID 1347079).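 Also: GloSensor cAMP luminescence in HEK-293 GP2 cells expressing human PTHR1 with IBMX.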 In short, it runs like this:
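Signal increase flags agonism. GP2 cells, derived from HEK-293, express human PTHR1 and a GloSensor cAMP construct.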

Each structure is given as a SMILES string. Records with an inconclusive call do not appear. Active and inactive are the calls of the source. Unless noted, calls follow the shape of the dose curve; as a rule, active = well fitted curve in the direction sought with a large enough effect; inconclusive = small, poorly fitted or top-dose-only effect, or another doubt; inactive = no such curve, though single readings can be large; an effect the other way counts as inactive or inconclusive.

Sequence of Atrial natriuretic peptide receptor 1 (Homo sapiens) (P16066 whole entry, looked up): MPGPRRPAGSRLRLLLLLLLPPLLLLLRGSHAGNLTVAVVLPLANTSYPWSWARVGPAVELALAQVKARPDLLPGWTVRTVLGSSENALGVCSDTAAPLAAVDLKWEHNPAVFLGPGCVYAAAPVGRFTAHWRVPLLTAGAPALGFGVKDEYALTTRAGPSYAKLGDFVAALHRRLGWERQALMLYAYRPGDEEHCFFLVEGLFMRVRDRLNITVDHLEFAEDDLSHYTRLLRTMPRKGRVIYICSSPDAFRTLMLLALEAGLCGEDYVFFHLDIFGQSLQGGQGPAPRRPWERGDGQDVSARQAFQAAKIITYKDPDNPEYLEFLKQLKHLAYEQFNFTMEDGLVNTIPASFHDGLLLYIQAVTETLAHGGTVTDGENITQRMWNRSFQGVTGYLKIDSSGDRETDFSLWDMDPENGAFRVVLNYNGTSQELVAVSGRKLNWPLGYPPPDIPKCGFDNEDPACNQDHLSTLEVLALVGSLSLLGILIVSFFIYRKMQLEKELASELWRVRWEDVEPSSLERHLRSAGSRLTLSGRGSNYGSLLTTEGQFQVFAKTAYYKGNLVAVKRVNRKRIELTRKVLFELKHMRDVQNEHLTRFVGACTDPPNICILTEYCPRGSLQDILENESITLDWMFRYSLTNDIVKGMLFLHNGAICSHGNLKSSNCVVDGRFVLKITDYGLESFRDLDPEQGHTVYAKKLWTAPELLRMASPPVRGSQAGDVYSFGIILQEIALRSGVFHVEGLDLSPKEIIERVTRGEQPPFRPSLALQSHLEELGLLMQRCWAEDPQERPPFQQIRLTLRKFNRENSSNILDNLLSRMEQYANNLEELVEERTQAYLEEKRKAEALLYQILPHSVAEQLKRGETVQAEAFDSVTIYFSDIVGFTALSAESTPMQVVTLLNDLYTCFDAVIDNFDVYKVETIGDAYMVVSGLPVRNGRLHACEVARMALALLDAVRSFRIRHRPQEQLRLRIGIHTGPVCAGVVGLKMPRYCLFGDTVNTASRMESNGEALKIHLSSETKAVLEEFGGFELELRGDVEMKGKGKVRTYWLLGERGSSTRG
Sequence of Parathyroid hormone/parathyroid hormone-related peptide receptor (Homo sapiens) (Q03431 whole entry, looked up): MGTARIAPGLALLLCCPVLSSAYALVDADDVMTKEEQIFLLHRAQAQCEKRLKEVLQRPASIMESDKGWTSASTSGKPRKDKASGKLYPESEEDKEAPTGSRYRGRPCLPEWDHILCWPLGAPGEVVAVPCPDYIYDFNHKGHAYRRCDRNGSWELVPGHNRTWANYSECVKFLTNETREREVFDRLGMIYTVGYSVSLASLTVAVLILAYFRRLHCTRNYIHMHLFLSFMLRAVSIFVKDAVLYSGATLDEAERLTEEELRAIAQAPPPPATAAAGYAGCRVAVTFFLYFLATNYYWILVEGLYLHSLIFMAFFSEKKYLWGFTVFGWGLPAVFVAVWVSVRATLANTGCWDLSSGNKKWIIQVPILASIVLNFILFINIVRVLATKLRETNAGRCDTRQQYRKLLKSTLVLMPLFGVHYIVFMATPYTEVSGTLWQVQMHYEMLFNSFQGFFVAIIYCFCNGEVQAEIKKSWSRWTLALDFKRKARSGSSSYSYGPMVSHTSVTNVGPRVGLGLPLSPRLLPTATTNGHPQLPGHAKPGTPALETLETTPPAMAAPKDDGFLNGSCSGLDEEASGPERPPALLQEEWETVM
Sequence of Atrial natriuretic peptide receptor 2 (Homo sapiens) (P20594 whole entry, looked up): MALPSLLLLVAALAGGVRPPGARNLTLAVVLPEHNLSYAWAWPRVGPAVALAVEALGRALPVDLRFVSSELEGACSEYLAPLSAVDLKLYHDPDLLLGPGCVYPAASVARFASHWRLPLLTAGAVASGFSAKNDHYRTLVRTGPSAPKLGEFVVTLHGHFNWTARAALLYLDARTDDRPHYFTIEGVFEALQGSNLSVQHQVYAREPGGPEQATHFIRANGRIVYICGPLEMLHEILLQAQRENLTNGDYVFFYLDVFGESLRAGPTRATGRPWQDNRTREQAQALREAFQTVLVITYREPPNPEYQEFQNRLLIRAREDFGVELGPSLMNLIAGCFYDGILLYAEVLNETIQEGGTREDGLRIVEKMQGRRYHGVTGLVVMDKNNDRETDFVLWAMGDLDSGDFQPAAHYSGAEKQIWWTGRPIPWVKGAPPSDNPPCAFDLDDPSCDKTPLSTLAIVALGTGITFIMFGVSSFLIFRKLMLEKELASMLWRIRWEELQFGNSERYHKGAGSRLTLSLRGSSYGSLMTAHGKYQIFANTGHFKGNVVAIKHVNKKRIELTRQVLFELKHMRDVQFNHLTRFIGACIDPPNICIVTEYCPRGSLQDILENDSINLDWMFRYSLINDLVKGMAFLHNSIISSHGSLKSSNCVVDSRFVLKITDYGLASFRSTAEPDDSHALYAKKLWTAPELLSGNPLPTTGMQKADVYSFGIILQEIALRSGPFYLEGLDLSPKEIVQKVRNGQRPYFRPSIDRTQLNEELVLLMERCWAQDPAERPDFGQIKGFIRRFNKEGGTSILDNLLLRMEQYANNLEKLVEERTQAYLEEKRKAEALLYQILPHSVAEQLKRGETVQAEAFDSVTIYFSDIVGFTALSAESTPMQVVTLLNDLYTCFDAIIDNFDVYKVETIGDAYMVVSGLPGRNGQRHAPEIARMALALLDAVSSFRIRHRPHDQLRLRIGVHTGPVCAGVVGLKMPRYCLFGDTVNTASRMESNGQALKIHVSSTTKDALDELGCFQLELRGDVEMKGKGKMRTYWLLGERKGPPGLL

With `O=c1cc(-c2ccccc2)oc2ccccc12`, in experiment [1], the Potency is 35.5 µM (active). The Potency entry in experiment [2] and in experiment [3] was “inactive” in each case.
On to `O=C1NC(O)=NC1(c1ccccc1)c1ccccc1`, for which the Potency entry in experiment [1], in experiment [2], in experiment [4] and in [5] was “inactive” each time.
As for `NS(=O)(=O)c1ccc(-n2nc(C(F)(F)F)cc2-c2ccc(Cl)cc2)cc1`, the Potency result in [1], in [2], in [4] and in experiment [5] was “inactive” in each case.
As for `O=C(CCN1CCN(CCO)CC1)N1c2ccccc2Sc2ccc(C(F)(F)F)cc21`, the Potency result in [6], in experiment [7], in [8], in experiment [2], in [9] and in experiment [3] was “inactive” each time.
Take `COC(=O)C1=C(C)NC(C)=C(C(=O)OCC(C)C)C1c1ccccc1[N+](=O)[O-]` (stereo unspecified): the Potency entry in experiment [6], in [7], in experiment [8], in experiment [2], in experiment [9] and in experiment [3] was “inactive” in each case.
Turning to `O=C(O)c1ccccc1Nc1cccc(C(F)(F)F)c1`, the Potency entry in [6], in experiment [7], in [8], in [10], in experiment [2] and in experiment [9] was “inactive” throughout. Moreover, the Potency result in experiment [3] was “inactive”.
For `O=C1CN(/N=C/c2ccc([N+](=O)[O-])o2)C(=O)N1`, the Potency entry in experiment [6], in [7], in [8], in experiment [2] and in experiment [3] was “inactive” throughout.
Regarding `Cc1c(Nc2ncccc2C(=O)O)cccc1C(F)(F)F`, the Potency result in experiment [6], in [7], in experiment [8], in experiment [10], in [2] and in experiment [9] was “inactive” in each case. Further, the Potency result in [3] was “inactive”.
Take `CCOc1ccc2nc(S(N)(=O)=O)sc2c1`: the Potency entry in experiment [6], in experiment [8], in [10], in [2], in [9] and in experiment [3] was “inactive” throughout.
On to `Nc1ccc(C(=O)O)c(O)c1`, for which the Potency result in experiment [6], in experiment [7], in [8], in experiment [10], in experiment [2] and in [9] was “inactive” in each case. Further, in experiment [3], the Potency entry was “inactive”.
Consider `Nc1c(CC(=O)O)cccc1C(=O)c1ccc(Br)cc1`, for which the Potency result in experiment [6], in experiment [7], in experiment [8], in experiment [10], in experiment [2] and in experiment [9] was “inactive” each time. In addition, the Potency result in [3] was “inactive”.
Regarding `CCCSc1ccc2nc(NC(=O)OC)[nH]c2c1`, the Potency entry in experiment [6] and in experiment [8] was “inactive” in each case. In addition, the Potency is 0.556 µM (active) in experiment [10], 0.938 µM (active) in experiment [9] and 1.33 µM (active) in experiment [3].
On to `CCCCCCCCCCCCCCCC(=O)OC(C)C`, for which the Potency entry in experiment [6], in [7], in [8], in experiment [10], in experiment [2] and in experiment [9] was “inactive” in each case. In [3], the Potency entry was “inactive”.
`CCCCC1C(=O)N(c2ccccc2)N(c2ccc(O)cc2)C1=O` (stereo unspecified): the Potency entry in experiment [6], in experiment [7] and in experiment [8] was “inactive” throughout. Moreover, the Potency in [2] was 3.98 µM (active); in experiment [3] it was 5.31 µM (active).
`CCCCCCCCCCCC(=O)[O][Sn]([CH2]CCC)([CH2]CCC)[O]C(=O)CCCCCCCCCCC`: the Potency entry in experiment [6], in experiment [8], in experiment [10], in experiment [2], in experiment [9] and in [3] was “inactive” throughout.
Take `O=C(/C=C/c1ccccc1)NCCO`: the Potency entry in experiment [6], in [7], in [8], in experiment [10], in experiment [9] and in [3] was “inactive” in each case.
For the compound `CCNC(=O)[C@H]1O[C@@H](n2cnc3c(N)nc(NCCc4ccc(CCC(=O)O)cc4)nc32)[C@H](O)[C@@H]1O`, the Potency entry in experiment [6], in experiment [10], in [11], in experiment [12], in experiment [13] and in experiment [14] was “inactive” in each case.
Regarding `Cc1[nH]cnc1CN1CCc2c(c3ccccc3n2C)C1=O`, the Potency entry in [6], in [7], in experiment [8], in [2], in [9] and in [3] was “inactive” throughout.
Turning to `CN(C)CCn1nnnc1SCC1=C(C(=O)O)N2C(=O)[C@@H](NC(=O)Cc3csc(N)n3)[C@H]2SC1`, the Potency result in experiment [6], in experiment [7], in [8], in experiment [10], in experiment [2] and in [9] was “inactive” each time. The Potency result in [3] is “inactive”.
For `O=C(OCc1ccccc1)c1ccccc1`, the Potency result in [6], in experiment [7], in experiment [8], in experiment [10], in experiment [2] and in [9] was “inactive” throughout. In addition, in [3], the Potency entry is “inactive”.
`COc1ccc(-c2cc(=S)ss2)cc1`: the Potency entry in experiment [6], in experiment [7], in experiment [8], in [9] and in [3] was “inactive” throughout.
`CC(C(=O)O)c1ccc(C(=O)c2ccccc2)s1` (stereo unspecified): in experiment [6], the Potency was 14.1 µM (active). The Potency entry in experiment [7], in [8], in experiment [10], in [2], in experiment [9] and in experiment [3] was “inactive” in each case.
On to `N#C/C(=C\c1ccc(O)c(O)c1)C(=O)NCCCc1ccccc1`, for which the Potency entry in experiment [6], in experiment [10], in [11], in experiment [12], in experiment [13] and in [14] was “inactive” each time.
For the compound `C#C[C@]1(O)CC[C@H]2[C@@H]3CCc4cc(O)ccc4[C@H]3CC[C@@]21C`, the Potency entry in experiment [6], in [8] and in [2] was “inactive” throughout. In addition, the Potency in [10] is 6.51 µM (active); in experiment [3], 13.3 µM (active).
On to `C=CCCCCCCCCC(=O)O`, for which the Potency entry in experiment [6], in experiment [7], in [8], in experiment [10], in [9] and in experiment [3] was “inactive” each time.
On to `CCCCCCOc1ccccc1C(N)=O`, for which the Potency result in experiment [6], in [7], in experiment [8], in experiment [9] and in [3] was “inactive” in each case. In addition, the Potency in experiment [10] was 18.4 µM (active).
Consider `COc1cc(NC(C)CCCN)c2ncccc2c1` (stereo unspecified), for which the Potency result in [6], in [7], in experiment [8], in experiment [10], in experiment [2] and in experiment [3] was “inactive” each time. For the same compound, the Potency in experiment [9] is 16.7 µM (active).
Turning to `[O-][n+]1ccccc1SSc1cccc[n+]1[O-]`, the Potency result in experiment [6] and in experiment [8] was “inactive” in each case. The Potency in experiment [10] is 7.31 µM (active); in [9] it was 0.325 µM (active); in [3], 0.0731 µM (active).
As for `c1ccc2sc(SN3CCOCC3)nc2c1`, the Potency entry in experiment [6], in experiment [7], in [8], in [10], in experiment [2] and in [9] was “inactive” throughout. In experiment [3], the Potency result was “inactive”.
